Data as given in ChEMBL document CHEMBL2218924, “A broad activity screen in support of a chemogenomic map for kinase signalling research and drug discovery” (Biochem J, 2013).

Columns and labels:
[1] = target: Ribosomal protein S6 kinase alpha-1 (Homo sapiens) (UniProt Q15418); settings: at 1 µM
[2] = target: Ribosomal protein S6 kinase alpha-1 (Homo sapiens) (UniProt Q15418); settings: at 10 µM
[3] = target: Ribosomal protein S6 kinase alpha-3 (Homo sapiens) (UniProt P51812); settings: at 1 µM
Sequence of Ribosomal protein S6 kinase alpha-3 (Homo sapiens) (P51812 whole entry): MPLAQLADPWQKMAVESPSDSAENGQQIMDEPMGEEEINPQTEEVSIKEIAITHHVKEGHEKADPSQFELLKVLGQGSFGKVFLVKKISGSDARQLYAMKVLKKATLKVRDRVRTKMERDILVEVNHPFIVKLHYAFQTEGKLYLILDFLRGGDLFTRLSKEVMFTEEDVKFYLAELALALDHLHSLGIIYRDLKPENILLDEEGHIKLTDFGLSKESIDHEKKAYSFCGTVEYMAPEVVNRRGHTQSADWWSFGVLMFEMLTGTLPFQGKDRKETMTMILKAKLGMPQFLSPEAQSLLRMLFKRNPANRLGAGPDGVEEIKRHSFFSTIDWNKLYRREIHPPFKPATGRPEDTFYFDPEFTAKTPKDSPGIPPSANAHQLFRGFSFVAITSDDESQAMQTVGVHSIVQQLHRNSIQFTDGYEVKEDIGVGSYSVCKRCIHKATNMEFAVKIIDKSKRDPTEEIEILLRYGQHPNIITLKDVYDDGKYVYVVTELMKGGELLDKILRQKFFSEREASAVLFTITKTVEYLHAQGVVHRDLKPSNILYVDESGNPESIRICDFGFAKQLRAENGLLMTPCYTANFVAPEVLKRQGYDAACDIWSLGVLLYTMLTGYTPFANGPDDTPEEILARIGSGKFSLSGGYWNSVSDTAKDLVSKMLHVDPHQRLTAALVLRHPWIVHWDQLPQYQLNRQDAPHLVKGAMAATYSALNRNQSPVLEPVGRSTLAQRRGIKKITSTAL

[4] = target: Ribosomal protein S6 kinase alpha-3 (Homo sapiens) (UniProt P51812); settings: at 10 µM
[5] = target: Ribosomal protein S6 kinase alpha-2 (Homo sapiens) (UniProt Q15349); settings: at 1 µM
Sequence of Ribosomal protein S6 kinase alpha-2 (Homo sapiens) (Q15349 whole entry): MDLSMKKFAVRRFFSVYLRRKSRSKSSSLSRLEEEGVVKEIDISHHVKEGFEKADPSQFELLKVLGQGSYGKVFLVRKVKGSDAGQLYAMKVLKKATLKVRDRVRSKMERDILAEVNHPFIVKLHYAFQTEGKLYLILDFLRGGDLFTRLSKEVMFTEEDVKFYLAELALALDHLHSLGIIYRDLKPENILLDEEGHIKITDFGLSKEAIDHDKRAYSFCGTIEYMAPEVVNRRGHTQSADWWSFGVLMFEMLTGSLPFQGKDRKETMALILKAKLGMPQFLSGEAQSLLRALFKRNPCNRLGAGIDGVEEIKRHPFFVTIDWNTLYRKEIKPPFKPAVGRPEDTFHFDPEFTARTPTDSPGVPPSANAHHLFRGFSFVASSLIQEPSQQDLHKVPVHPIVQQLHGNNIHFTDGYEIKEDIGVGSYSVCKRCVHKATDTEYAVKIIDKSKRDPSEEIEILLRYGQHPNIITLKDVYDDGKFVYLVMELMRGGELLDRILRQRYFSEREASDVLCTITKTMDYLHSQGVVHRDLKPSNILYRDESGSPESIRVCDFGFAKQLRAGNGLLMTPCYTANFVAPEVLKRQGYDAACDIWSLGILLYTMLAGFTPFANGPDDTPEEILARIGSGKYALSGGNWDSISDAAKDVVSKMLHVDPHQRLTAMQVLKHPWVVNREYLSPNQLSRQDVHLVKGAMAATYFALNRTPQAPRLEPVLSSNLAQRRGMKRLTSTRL

[6] = target: Ribosomal protein S6 kinase alpha-2 (Homo sapiens) (UniProt Q15349); settings: at 10 µM
[7] = target: Mitogen-activated protein kinase 14 (Homo sapiens) (UniProt Q16539); settings: at 1 µM
Sequence of Mitogen-activated protein kinase 14 (Homo sapiens) (Q16539 whole entry): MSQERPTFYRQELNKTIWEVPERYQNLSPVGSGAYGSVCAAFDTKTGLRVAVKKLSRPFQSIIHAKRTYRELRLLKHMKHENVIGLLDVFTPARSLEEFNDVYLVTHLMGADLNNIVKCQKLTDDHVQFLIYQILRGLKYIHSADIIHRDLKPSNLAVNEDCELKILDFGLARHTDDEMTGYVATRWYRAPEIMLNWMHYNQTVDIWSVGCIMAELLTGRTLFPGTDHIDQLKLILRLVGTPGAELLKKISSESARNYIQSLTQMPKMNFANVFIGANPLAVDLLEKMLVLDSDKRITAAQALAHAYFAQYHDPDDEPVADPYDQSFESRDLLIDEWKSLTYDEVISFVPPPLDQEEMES

[8] = target: Mitogen-activated protein kinase 14 (Homo sapiens) (UniProt Q16539); settings: at 10 µM
[9] = target: Mitogen-activated protein kinase 11 (Homo sapiens) (UniProt Q15759); settings: at 1 µM
Sequence of Mitogen-activated protein kinase 11 (Homo sapiens) (Q15759 whole entry): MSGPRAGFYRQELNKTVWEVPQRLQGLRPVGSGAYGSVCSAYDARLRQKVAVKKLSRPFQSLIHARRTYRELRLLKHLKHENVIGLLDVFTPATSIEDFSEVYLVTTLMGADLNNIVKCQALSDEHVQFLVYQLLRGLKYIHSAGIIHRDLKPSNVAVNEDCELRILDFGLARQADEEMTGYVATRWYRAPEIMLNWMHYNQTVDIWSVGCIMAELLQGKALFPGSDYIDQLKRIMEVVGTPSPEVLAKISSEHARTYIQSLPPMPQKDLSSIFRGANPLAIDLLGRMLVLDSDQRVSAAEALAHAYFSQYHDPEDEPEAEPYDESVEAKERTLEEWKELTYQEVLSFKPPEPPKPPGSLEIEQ

[10] = target: T1, Mitogen-activated protein kinase 13 (Homo sapiens) (UniProt O15264); settings: at 1 µM
T1 sequence (whole entry): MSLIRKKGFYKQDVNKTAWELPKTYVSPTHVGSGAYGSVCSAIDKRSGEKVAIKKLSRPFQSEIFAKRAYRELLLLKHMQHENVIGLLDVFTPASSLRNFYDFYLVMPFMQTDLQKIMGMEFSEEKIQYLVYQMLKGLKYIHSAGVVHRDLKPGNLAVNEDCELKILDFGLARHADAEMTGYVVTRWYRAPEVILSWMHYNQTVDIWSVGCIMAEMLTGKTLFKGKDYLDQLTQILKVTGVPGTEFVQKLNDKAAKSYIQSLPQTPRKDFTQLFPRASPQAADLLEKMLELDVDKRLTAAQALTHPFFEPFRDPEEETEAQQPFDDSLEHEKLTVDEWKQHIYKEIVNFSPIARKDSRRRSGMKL

[11] = target: T1, Mitogen-activated protein kinase 13 (Homo sapiens); settings: at 10 µM
[12] = target: T2, Serine/threonine-protein kinase Sgk1 (Homo sapiens) (UniProt O00141); settings: at 1 µM
T2 sequence (whole entry): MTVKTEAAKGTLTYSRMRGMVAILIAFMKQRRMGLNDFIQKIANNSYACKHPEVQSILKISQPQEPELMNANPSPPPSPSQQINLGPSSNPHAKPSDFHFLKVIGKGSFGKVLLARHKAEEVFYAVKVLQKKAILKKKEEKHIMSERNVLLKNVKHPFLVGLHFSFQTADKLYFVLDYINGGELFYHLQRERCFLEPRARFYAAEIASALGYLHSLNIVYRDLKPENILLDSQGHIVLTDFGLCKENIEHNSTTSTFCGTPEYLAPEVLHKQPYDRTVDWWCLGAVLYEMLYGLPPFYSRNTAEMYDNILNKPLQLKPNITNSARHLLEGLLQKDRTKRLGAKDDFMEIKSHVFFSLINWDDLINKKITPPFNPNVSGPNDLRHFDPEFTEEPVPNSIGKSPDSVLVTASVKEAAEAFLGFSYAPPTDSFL

[13] = target: T2, Serine/threonine-protein kinase Sgk1 (Homo sapiens); settings: at 10 µM
[14] = target: T3, Serine/threonine-protein kinase Sgk2 (Homo sapiens) (UniProt Q9HBY8); settings: at 1 µM
T3 sequence (whole entry): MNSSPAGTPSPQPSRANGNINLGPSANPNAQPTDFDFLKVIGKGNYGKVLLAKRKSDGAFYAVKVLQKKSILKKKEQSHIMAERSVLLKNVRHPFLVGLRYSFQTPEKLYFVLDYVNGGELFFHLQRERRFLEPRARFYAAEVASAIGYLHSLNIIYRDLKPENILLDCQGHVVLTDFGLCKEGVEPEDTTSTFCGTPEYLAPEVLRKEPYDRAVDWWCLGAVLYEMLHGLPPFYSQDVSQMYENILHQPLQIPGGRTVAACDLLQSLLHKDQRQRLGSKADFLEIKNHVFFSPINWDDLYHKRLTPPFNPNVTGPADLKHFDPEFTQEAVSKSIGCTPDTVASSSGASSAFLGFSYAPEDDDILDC

[15] = target: T3, Serine/threonine-protein kinase Sgk2 (Homo sapiens); settings: at 10 µM
[16] = target: T4, Serine/threonine-protein kinase Sgk3 (Homo sapiens) (UniProt Q96BR1); settings: at 10 µM
T4 sequence (whole entry): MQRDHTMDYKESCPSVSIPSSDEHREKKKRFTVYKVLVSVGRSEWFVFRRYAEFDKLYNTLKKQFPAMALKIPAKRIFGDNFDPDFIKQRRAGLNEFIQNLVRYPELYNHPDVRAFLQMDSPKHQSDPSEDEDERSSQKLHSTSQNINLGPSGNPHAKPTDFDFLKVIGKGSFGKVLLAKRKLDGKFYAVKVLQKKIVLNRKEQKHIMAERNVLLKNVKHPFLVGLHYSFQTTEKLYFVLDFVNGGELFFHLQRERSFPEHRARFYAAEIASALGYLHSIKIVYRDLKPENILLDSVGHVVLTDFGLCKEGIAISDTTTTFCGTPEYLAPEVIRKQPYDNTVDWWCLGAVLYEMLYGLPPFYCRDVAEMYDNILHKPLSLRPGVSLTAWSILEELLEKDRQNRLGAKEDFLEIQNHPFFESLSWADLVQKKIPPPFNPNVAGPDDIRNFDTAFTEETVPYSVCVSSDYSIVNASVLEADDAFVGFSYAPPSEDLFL

[17] = target: Serine/threonine-protein kinase SIK1 (Homo sapiens) (UniProt P57059); settings: at 1 µM
Sequence of Serine/threonine-protein kinase SIK1 (Homo sapiens) (P57059 whole entry): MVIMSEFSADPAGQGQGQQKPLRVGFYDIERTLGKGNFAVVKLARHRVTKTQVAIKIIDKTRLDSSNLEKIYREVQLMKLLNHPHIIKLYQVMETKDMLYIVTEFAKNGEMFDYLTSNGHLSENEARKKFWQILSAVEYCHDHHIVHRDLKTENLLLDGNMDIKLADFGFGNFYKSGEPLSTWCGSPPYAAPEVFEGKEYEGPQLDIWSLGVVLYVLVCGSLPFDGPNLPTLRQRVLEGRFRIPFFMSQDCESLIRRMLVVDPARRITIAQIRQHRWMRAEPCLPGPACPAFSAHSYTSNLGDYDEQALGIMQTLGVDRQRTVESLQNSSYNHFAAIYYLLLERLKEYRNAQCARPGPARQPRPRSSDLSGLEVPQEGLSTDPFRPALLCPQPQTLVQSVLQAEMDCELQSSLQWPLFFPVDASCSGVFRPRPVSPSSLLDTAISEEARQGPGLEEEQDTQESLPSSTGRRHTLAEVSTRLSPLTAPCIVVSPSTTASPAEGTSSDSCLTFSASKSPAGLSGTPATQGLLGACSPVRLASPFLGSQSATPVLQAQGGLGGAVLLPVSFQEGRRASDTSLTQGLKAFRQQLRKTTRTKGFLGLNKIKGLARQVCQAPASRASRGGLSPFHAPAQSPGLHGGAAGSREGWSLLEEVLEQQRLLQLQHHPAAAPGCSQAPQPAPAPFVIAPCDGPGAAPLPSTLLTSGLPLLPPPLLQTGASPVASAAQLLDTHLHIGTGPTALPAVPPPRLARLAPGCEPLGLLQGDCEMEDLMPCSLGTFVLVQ

[18] = target: Ribosomal protein S6 kinase alpha-6 (Homo sapiens) (UniProt Q9UK32); settings: at 1 µM
Sequence of Ribosomal protein S6 kinase alpha-6 (Homo sapiens) (Q9UK32 whole entry): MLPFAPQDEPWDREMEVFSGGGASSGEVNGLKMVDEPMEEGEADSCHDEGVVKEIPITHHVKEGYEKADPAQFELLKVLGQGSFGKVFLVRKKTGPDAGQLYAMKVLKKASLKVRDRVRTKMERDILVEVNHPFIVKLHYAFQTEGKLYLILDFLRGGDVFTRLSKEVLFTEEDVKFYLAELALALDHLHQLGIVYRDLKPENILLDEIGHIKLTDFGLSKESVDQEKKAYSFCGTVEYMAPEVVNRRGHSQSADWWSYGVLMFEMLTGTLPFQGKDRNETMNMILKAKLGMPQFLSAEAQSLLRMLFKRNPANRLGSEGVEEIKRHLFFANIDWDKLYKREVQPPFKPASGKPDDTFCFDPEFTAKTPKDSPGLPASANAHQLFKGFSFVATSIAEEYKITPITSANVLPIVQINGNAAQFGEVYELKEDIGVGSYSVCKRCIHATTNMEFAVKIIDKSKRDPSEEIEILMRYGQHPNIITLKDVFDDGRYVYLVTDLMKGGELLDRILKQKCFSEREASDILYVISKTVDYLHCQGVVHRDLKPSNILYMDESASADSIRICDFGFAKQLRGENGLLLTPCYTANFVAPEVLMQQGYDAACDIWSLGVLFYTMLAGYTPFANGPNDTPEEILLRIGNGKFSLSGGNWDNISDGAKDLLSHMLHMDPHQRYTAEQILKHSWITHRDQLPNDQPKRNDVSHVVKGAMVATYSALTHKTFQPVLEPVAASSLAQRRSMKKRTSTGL

[19] = target: Ribosomal protein S6 kinase alpha-6 (Homo sapiens) (UniProt Q9UK32); settings: at 10 µM
[20] = target: Mitogen-activated protein kinase 11 (Homo sapiens) (UniProt Q15759); settings: at 10 µM

Sequence of Ribosomal protein S6 kinase alpha-1 (Homo sapiens) (Q15418 whole entry): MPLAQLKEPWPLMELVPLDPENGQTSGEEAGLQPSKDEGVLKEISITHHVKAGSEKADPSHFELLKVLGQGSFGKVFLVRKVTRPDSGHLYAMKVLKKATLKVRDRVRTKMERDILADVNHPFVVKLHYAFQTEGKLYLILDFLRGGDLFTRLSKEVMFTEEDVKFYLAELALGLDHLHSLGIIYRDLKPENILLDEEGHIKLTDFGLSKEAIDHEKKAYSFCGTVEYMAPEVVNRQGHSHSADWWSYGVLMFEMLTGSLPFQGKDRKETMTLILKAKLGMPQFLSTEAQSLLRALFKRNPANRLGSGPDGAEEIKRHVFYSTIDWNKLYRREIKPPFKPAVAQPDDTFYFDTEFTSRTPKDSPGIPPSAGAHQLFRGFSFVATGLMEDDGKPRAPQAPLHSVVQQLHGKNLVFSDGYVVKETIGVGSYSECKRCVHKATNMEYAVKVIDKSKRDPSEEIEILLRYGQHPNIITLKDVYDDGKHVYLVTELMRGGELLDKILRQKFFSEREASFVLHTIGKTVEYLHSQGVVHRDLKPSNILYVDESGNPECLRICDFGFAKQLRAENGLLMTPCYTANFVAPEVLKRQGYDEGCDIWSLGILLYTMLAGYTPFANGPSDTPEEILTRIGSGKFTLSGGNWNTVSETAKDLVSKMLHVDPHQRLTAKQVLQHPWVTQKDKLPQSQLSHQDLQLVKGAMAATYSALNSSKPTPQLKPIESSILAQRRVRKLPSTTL

Structure (SMILES)	residual activity [1]	residual activity [2]	residual activity [3]	residual activity [4]	residual activity [5]	residual activity [6]	residual activity [7]	residual activity [8]	residual activity [9]	residual activity [10]	residual activity [11]	residual activity [12]	residual activity [13]	residual activity [14]	residual activity [15]	residual activity [16]	residual activity [17]	residual activity [18]	residual activity [19]	residual activity [20]
CCCC(=O)Oc1ccc2[nH]c(C(=O)c3cc4ccccc4[nH]3)cc2c1	129%	99%	122%	93%	102%	90%	79%	81%	104%	104%	86%	101%	95%	99%	96%	85%	83%	–	–	–
Cc1cc(C)c(/C=C2\C(=O)Nc3ccccc32)[nH]1	51%	11%	26%	5%	27%	4%	79%	98%	–	124%	–	–	–	80%	67%	–	–	38%	17%	–
COc1cc2nccc(Oc3ccc(NC(=S)NC(=O)c4ccccc4C)cc3)c2cc1OC	96%	81%	70%	19%	–	–	82%	68%	83%	101%	87%	–	–	99%	–	79%	32%	88%	123%	87%
COc1ccc(CNC(=O)Nc2ncc([N+](=O)[O-])s2)cc1	136%	109%	–	–	–	–	–	–	–	–	–	–	–	–	–	–	–	–	–	–
COc1ccc2c(c1)c(C1=C(c3c[nH]c4ccccc34)C(=O)NC1=O)cn2CCCN(C)C	6%	1%	2%	-1%	0%	-2%	–	–	–	–	100%	107%	56%	80%	41%	–	77%	4%	2%	–
Nc1ncnc2c1c(-c1ccc(Oc3ccccc3)cc1)cn2C1CCCC1	123%	39%	65%	37%	106%	69%	86%	63%	87%	95%	–	110%	111%	98%	78%	86%	78%	91%	76%	75%
CC(C)(C)n1nc(Cc2cccc3ccccc23)c2c(N)ncnc21	107%	65%	112%	80%	99%	85%	41%	7%	64%	101%	95%	100%	127%	101%	78%	105%	72%	113%	77%	22%
CN(C)S(=O)(=O)c1ccc2c(c1)/C(=C/c1cc3c([nH]1)CCCC3)C(=O)N2	95%	95%	61%	42%	36%	17%	87%	86%	94%	97%	96%	82%	96%	115%	95%	–	–	84%	89%	–
Cn1c2ccccc2c2c3c(c4c5ccccc5n(CCC#N)c4c21)CNC3=O	7%	4%	1%	1%	0%	-1%	–	–	–	99%	–	82%	40%	76%	47%	–	9%	4%	4%	100%
O=C1Nc2ccc(Cl)cc2/C1=C/c1cc(Cl)c(O)c(Cl)c1	94%	29%	68%	20%	88%	36%	54%	10%	88%	–	93%	64%	69%	84%	55%	81%	72%	77%	55%	67%
O=c1cc(N2CCOCC2)oc2c1ccc1ccccc12	108%	97%	57%	46%	109%	99%	100%	92%	93%	100%	95%	105%	97%	92%	86%	97%	95%	110%	101%	101%
CCCCc1c(-c2ccc(OC)cc2)[nH]c2nccnc12	122%	109%	55%	52%	70%	70%	–	–	106%	–	–	106%	117%	90%	81%	88%	86%	89%	100%	–
COc1ccc(COc2ccc(Cc3cnc(N)nc3N)cc2OC)cc1	131%	109%	64%	64%	–	71%	–	99%	–	–	–	–	–	108%	–	–	–	110%	116%	–
O=C1NC(=O)C(c2cn(CCCn3ccnc3)c3ccccc23)=C1Nc1ccccc1	8%	1%	3%	1%	0%	-1%	62%	78%	–	–	–	46%	14%	52%	12%	–	79%	5%	2%	–
O=C1NC(=O)C(c2cn(CCCO)c3ncccc23)=C1c1cnccn1	98%	99%	41%	45%	63%	55%	82%	92%	–	99%	94%	–	–	–	92%	–	129%	83%	65%	–
COc1cc2c(cc1OC)-c1n[nH]c(Nc3cccc(F)c3)c1C2	112%	79%	63%	39%	–	63%	69%	44%	60%	102%	74%	70%	–	109%	98%	–	4%	105%	–	25%
